The sample as a whole holds a higher share of the strongest signals than the screen did.
system: Man(b1-4)GlcNAc; experiment: glycan array binding signal (z-score within array); higher = stronger binding; details: glycan notation: IUPAC condensed, linker removed
In short: (§1)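 Negative Z-scores can be read as non-binding. The Z-score is calculated within each array and then averaged across arrays of one protein sequence at different concentrations or buffers and across linkers. Arrays, 3228 in all, were curated from the Consortium for Functional Glycomics database and kept only where the protein sequence was available.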

Aggrecan (Rattus norvegicus), NP_071526, sequence (chain, as listed by the source): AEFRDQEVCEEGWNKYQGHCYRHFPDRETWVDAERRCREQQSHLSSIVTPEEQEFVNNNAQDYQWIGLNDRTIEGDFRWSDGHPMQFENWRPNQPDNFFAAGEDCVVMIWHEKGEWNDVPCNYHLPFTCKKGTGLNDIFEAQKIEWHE
PILRb (Mus musculus), Q2YSF2, sequence (Q2YSF2 entry or part of it): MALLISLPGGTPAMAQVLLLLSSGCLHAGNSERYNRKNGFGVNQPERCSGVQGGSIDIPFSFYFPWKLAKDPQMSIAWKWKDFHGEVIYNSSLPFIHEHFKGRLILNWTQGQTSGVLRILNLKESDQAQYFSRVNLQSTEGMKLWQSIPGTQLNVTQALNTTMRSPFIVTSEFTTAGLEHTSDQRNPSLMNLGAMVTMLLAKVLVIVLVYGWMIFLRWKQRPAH
PILRa (Mus musculus), Q2YSF3, sequence (Q2YSF3 entry or part of it): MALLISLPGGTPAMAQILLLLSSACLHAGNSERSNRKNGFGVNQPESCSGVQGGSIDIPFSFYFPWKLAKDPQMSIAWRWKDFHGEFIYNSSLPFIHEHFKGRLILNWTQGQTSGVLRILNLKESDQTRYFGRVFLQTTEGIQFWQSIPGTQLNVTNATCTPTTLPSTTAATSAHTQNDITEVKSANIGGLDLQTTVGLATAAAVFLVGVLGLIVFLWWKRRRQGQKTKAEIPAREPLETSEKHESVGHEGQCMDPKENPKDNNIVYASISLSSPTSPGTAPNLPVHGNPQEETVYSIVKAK
Avaren (Actinomycete K97), sequence (chain, as listed by the source): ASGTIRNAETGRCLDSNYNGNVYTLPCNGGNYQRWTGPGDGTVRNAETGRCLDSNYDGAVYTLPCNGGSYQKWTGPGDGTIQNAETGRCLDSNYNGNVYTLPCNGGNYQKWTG
SRLC (Mus musculus), Q8VIF6, sequence (Q8VIF6 other isoform, or with tags, fused parts or gaps): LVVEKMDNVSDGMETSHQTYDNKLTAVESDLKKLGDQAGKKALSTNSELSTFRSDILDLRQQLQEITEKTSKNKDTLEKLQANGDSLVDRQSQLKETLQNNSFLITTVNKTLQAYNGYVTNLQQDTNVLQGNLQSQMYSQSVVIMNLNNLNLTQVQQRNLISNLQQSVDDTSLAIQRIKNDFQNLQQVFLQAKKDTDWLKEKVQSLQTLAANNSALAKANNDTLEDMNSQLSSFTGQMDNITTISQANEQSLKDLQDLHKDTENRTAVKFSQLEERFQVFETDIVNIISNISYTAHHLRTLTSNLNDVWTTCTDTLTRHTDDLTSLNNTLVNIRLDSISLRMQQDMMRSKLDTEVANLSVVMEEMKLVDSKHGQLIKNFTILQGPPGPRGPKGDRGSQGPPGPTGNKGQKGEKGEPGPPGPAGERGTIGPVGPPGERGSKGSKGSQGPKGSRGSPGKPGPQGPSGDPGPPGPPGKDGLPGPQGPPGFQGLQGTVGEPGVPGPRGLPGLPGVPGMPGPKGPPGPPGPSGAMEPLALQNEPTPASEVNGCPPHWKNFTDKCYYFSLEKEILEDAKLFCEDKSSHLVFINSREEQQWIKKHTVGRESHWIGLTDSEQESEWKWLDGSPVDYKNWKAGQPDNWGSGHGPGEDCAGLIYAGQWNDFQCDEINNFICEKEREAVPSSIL
wLAT-1A (Homo sapiens), Q01650, sequence (Q01650 whole entry): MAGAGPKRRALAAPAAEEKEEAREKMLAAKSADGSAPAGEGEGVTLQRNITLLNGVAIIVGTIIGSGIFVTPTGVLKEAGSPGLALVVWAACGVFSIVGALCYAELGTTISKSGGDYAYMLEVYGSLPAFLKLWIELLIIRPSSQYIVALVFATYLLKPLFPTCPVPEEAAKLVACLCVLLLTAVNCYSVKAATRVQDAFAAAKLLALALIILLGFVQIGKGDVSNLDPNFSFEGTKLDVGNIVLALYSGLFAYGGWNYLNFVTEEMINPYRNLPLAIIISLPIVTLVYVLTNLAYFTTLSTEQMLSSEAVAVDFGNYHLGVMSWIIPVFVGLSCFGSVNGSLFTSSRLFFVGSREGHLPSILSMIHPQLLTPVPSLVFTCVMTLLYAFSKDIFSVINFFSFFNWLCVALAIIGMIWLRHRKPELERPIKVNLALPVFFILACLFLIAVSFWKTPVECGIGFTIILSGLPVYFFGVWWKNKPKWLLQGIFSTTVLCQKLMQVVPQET

Row | Substance | glycan array binding signal (z-score)
1 | Aggrecan (Rattus norvegicus), NP_071526 | -0.071
2 | wLAT-1A (Homo sapiens), Q01650 | 0.584
3 | PILRb (Mus musculus), Q2YSF2 | -0.166

system: Neu5Ac(a2-3)Gal(b1-3)[Neu5Ac(a2-6)]GalNAc; experiment: as above; details: glycan notation: IUPAC condensed, linker removed
In short: as §1

Row | Substance | glycan array binding signal (z-score)
4 | SRLC (Mus musculus), Q8VIF6 | -0.214
5 | Avaren (Actinomycete K97) | -0.174
6 | PILRa (Mus musculus), Q2YSF3 | 3.58
